The target in test [1] is Type-1 angiotensin II receptor (Homo sapiens) (UniProt P30556). In words: NVS_GPCR_hAT1: NovaScreen (NVS) G Protein-Coupled Receptor Assay for human Angiotensin II receptor type 1 (AT1) (AID 2283263). The essentials:
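Hits from a 25 uM duplicate screen (threshold e.g. 30% inhibition) were run in concentration-response with 50 uM top concentration. Displacement of specific radioligand from KAN-TS membrane preparations measured after 3 h by filter scintillation, DMSO as baseline.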

The target of test [2] is human Leukotriene B4 Receptor 1 (LTB4-BLT1), LTB4R (gene 1241) (UniProt Q15722). The test is described as follows: NVS_GPCR_hLTB4_BLT1: NovaScreen (NVS) G Protein-Coupled Receptor Assay for human Leukotriene B4 Receptor 1 (LTB4-BLT1) (AID 2283271). The method, boiled down: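 Cell-free human neutrophil receptor preparation, 1 h exposure, radioligand binding read by filter scintillation counting. Single 25 uM duplicate screen, then concentration series topping at 50 uM; binding loss scored against DMSO baseline.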
Chain of human Leukotriene B4 Receptor 1 (LTB4-BLT1), LTB4R (gene 1241) (Q15722 whole entry, looked up): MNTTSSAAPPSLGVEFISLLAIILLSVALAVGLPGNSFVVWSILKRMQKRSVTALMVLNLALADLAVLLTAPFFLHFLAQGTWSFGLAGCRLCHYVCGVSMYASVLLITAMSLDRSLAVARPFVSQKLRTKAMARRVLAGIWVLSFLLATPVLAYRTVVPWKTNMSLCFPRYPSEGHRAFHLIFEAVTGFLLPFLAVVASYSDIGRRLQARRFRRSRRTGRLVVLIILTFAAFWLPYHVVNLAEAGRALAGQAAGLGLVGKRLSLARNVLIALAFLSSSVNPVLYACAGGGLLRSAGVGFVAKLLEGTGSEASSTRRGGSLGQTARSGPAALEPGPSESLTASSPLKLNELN

The target of test [3] is human Dopamine Receptor D2 (DRD2), DRD2 (gene 1813) (UniProt P14416). The test is described as follows: NVS_GPCR_hDRD2s: NovaScreen (NVS) G Protein-Coupled Receptor Assay for human Dopamine Receptor D2 (DRD2) (AID 2283266). The method, boiled down: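 Test compound (25 uM, duplicate in the primary screen; concentration series at follow-up) competed with radioligand for human DRD2 in CHO-derived membrane protein. Filter-based scintillation counting was done 1.5 hours after dosing, with loss of signal analysed against DMSO.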

Test [4] concerns the target D(1A) dopamine receptor (Homo sapiens) (UniProt P21728). The test is described as follows: NVS_GPCR_hDRD1: NovaScreen (NVS) G Protein-Coupled Receptor Assay for human Dopamine Receptor D1 (DRD1) (AID 2283269). The essentials: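 HEK293-derived receptor preparation; radioligand competitive displacement; 1 h; filtration + scintillation counting. DMSO = negative control/baseline. Primary: 25 uM, duplicate; secondary: concentration–response for actives.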

The target in test [5] is human Neuropeptide Receptor Y1 (NPY1), NPY1R (gene 4886) (UniProt P25929). In words: NVS_GPCR_hNPY1: NovaScreen (NVS) G Protein-Coupled Receptor Assay for human Neuropeptide Receptor Y1 (NPY1) (AID 2283276). The method, boiled down: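 Displacement of specific radioligand from NPY1 receptor of SK-N-MC origin, read by filtration and scintillation after 1 h. Compounds first tested at 25 uM in duplicate, then actives in concentration series; signal loss relative to DMSO.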
Chain of human Neuropeptide Receptor Y1 (NPY1), NPY1R (gene 4886) (P25929 whole entry, looked up): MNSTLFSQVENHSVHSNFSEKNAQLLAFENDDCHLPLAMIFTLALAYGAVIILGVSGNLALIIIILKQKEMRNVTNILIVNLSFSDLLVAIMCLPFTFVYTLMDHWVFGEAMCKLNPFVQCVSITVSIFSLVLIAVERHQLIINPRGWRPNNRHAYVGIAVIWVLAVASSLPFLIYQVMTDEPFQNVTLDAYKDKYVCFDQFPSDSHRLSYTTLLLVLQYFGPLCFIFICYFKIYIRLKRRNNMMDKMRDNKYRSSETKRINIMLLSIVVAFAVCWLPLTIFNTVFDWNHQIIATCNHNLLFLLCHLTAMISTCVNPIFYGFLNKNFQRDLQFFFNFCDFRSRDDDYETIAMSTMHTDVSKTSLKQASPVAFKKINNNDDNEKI

Test [6] concerns the target human Neurokinin, NK2 Receptor, TACR2 (gene 6865) (UniProt P21452). The test is described as follows: NVS_GPCR_hNK2: NovaScreen (NVS) G Protein-Coupled Receptor Assay for human Neurokinin, NK2 Receptor (AID 2283278).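 Further: actives reduce bound radioligand signal relative to DMSO baseline.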 The method, boiled down: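 Filter-based scintillation counting measured radioligand bound to receptor extracted from CHO cells, 4 hours after compound addition. Chemicals screened first at 25 uM in duplicate, with actives retested in concentration series relative to DMSO.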

The target in test [7] is human Muscarinic, M4 Receptor, CHRM4 (gene 1132) (UniProt P08173). The test is described as follows: NVS_GPCR_hM4: NovaScreen (NVS) G Protein-Coupled Receptor Assay for human Muscarinic, M4 Receptor (AID 2283274). The essentials:
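Filter-based scintillation counting of radioligand bound to CHO-expressed human M4 preparations after 1 h; loss of signal fitted versus DMSO. Initial duplicate testing at 25 uM, concentration-response follow-up for actives.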

Test [8] concerns the target human Histamine 1 Receptor (H1), HRH1 (gene 3269) (UniProt P35367). The test is described as follows: NVS_GPCR_hH1: NovaScreen (NVS) G Protein-Coupled Receptor Assay for human Histamine 1 Receptor (H1) (AID 2283268). The essentials: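 Filter-based scintillation detection of radioligand binding to human H1, 1 h incubation; chemicals screened in duplicate at 25 uM, then concentration-response; signal loss relative to DMSO taken as activity.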

The target in test [9] is Muscarinic acetylcholine receptor M2 (Homo sapiens) (UniProt P08172). In words: NVS_GPCR_hM2: NovaScreen (NVS) G Protein-Coupled Receptor Assay for human Muscarinic, M2 Receptor (AID 2283273). The essentials:
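Filter-based radiodetection read bound radioligand 1 h after dosing CHO-derived membrane protein. Single-concentration duplicates (25 uM) first, then concentration-response for actives; signal loss versus DMSO scored.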

In test [10] the target is human Neurotensin Receptor (NTS), NTSR1 (gene 4923) (UniProt P30989). In words: NVS_GPCR_hNTS: NovaScreen (NVS) G Protein-Coupled Receptor Assay for human Neurotensin Receptor (NTS) (AID 2283279). The method, boiled down: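 Compounds competed with a radiolabelled ligand for binding to CHO-derived human neurotensin receptor; bound signal counted after filtration, 1 h. Screened first at a single concentration of 25 uM in duplicate, then concentration series to 50 uM maximum for actives.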

The target in test [11] is Muscarinic acetylcholine receptor M3 (Homo sapiens) (UniProt P20309). The test is described as follows: NVS_GPCR_hM3: NovaScreen (NVS) G Protein-Coupled Receptor Assay for human Muscarinic, M3 Receptor (AID 2283272). The method, boiled down:
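Radioligand displacement binding on human M3 receptor in CHO-derived membranes, 1 h incubation, filter-based scintillation counting. Primary screen in duplicate at 25 uM; actives followed up in concentration series; loss of signal versus DMSO.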

Test [12] has as its target Neuropeptide Y receptor type 2 (Homo sapiens) (UniProt P49146). In words: NVS_GPCR_hNPY2: NovaScreen (NVS) G Protein-Coupled Receptor Assay for human Neuropeptide Receptor Y2 (NPY2) (AID 2283277). The method, boiled down:
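Chemicals were first tested in duplicate at 25 uM, then actives in singleton concentration series to 50 uM. Tracer binding to SK-N-MC-derived protein measured cell-free after 1 h via filter scintillation; signal loss relative to DMSO.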

Test [13] has as its target Muscarinic acetylcholine receptor M1 (Homo sapiens) (UniProt P11229). The test is described as follows: NVS_GPCR_hM1: NovaScreen (NVS) G Protein-Coupled Receptor Assay for human Muscarinic, M1 Receptor (AID 2283270). The method, boiled down: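 Actives from a duplicate 25 uM single-point screen were retested in concentration series. Binding measured as displacement of a radioligand from CHO-derived receptor preparation, 1 h incubation, filtration and scintillation counting, analysed as signal loss against DMSO.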

Structures are written as SMILES. Inconclusive results are not listed. Activity calls are given as the source filed them. How the source made its calls: active means hit-call score of the fitted dose curve at least 0.9, where 1 is the maximum; inconclusive means response in the unintended direction; inactive means score below 0.9.

Chain of D(1A) dopamine receptor (Homo sapiens) (P21728 whole entry, looked up): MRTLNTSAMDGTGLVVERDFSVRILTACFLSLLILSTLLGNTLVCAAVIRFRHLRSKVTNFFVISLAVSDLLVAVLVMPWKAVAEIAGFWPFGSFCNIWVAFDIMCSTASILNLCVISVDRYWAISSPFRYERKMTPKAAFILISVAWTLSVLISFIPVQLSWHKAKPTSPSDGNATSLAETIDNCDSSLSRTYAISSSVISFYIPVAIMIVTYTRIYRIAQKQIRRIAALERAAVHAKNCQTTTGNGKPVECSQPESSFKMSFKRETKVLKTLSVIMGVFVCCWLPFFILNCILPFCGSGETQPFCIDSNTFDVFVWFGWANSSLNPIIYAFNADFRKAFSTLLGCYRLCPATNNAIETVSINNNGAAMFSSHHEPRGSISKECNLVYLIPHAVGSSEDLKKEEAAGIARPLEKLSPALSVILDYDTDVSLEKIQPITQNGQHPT
Chain of human Muscarinic, M4 Receptor, CHRM4 (gene 1132) (P08173 whole entry, looked up): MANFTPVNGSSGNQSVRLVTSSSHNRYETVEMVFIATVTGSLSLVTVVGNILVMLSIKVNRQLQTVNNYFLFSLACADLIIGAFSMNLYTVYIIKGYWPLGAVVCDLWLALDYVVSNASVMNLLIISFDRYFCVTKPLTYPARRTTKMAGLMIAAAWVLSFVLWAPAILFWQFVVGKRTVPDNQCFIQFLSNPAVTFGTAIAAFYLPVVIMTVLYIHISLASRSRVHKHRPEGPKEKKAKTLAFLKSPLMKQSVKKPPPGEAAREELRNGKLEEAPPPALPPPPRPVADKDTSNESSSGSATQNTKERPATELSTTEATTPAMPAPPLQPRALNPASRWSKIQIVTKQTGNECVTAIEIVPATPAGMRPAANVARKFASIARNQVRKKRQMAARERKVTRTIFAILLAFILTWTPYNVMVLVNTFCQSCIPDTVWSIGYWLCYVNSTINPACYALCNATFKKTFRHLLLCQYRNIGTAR
Chain of human Neurokinin, NK2 Receptor, TACR2 (gene 6865) (P21452 whole entry, looked up): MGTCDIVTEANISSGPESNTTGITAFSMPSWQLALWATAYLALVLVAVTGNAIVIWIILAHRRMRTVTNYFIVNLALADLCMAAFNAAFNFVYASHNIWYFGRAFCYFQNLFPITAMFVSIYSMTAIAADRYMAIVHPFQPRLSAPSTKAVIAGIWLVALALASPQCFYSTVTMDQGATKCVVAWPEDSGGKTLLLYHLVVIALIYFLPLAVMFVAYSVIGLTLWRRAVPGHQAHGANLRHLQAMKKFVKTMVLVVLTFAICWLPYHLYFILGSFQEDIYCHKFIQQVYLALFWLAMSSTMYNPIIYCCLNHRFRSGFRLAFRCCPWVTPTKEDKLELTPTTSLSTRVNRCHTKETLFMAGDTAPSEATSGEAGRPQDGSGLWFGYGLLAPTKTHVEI
Chain of Muscarinic acetylcholine receptor M3 (Homo sapiens) (P20309 whole entry, looked up): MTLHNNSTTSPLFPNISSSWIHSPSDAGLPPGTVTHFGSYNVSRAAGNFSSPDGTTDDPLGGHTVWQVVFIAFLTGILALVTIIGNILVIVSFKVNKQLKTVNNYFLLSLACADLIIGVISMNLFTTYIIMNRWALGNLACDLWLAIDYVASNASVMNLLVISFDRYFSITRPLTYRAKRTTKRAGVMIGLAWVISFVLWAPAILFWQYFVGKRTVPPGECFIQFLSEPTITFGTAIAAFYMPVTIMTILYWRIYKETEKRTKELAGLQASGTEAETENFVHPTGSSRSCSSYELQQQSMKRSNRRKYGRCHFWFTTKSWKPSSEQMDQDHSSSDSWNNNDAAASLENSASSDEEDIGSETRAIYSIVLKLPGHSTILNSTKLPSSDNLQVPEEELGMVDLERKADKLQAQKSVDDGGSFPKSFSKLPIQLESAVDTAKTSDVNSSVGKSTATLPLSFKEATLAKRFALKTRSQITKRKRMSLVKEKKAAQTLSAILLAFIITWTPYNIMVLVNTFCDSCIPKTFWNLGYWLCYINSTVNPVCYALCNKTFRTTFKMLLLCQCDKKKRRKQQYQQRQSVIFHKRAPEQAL
Chain of Muscarinic acetylcholine receptor M2 (Homo sapiens) (P08172 whole entry, looked up): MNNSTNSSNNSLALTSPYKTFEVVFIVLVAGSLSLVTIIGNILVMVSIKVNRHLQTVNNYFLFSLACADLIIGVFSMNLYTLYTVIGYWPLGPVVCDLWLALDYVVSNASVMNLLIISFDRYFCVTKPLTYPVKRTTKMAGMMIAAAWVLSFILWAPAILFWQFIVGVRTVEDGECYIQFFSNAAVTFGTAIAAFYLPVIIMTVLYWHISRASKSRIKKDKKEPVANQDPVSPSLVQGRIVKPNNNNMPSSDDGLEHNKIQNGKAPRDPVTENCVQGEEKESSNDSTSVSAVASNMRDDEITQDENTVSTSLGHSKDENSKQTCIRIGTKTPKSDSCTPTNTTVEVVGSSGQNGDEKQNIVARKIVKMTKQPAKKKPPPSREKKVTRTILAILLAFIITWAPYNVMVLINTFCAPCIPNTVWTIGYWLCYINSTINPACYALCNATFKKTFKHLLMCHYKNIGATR
Chain of Type-1 angiotensin II receptor (Homo sapiens) (P30556 whole entry, looked up): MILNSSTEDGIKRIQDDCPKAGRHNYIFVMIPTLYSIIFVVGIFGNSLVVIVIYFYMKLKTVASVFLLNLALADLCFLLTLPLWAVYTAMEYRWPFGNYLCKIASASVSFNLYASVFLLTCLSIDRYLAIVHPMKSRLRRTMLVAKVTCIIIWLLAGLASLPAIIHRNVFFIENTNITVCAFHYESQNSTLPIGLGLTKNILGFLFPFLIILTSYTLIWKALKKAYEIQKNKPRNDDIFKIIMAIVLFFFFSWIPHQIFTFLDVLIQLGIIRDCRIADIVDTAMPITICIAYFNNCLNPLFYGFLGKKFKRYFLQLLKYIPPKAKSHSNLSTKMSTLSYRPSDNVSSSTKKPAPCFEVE
Chain of Neuropeptide Y receptor type 2 (Homo sapiens) (P49146 whole entry, looked up): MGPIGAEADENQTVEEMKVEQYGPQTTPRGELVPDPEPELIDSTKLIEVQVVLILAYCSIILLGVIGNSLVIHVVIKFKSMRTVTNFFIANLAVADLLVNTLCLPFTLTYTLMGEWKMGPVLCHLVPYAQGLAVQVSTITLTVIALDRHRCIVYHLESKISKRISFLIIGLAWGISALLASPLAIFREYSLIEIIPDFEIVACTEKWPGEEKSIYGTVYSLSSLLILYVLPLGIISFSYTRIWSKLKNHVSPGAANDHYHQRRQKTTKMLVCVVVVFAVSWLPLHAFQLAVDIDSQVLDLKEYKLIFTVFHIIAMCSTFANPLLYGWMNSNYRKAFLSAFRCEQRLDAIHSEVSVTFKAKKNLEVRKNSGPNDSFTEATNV
Chain of human Histamine 1 Receptor (H1), HRH1 (gene 3269) (P35367 whole entry, looked up): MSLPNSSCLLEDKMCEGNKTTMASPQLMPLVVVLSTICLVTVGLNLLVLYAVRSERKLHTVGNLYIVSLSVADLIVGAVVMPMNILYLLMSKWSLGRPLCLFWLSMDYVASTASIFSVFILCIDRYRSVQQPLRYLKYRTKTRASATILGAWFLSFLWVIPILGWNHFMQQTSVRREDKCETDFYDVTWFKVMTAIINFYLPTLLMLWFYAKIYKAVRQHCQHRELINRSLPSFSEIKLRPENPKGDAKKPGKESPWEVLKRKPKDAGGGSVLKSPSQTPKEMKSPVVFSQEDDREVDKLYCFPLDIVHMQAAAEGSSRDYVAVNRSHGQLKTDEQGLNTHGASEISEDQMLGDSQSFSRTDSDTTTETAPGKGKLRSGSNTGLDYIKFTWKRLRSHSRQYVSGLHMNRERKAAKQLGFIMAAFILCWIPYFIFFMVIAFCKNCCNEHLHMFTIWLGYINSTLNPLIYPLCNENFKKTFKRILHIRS
Chain of Muscarinic acetylcholine receptor M1 (Homo sapiens) (P11229 whole entry, looked up): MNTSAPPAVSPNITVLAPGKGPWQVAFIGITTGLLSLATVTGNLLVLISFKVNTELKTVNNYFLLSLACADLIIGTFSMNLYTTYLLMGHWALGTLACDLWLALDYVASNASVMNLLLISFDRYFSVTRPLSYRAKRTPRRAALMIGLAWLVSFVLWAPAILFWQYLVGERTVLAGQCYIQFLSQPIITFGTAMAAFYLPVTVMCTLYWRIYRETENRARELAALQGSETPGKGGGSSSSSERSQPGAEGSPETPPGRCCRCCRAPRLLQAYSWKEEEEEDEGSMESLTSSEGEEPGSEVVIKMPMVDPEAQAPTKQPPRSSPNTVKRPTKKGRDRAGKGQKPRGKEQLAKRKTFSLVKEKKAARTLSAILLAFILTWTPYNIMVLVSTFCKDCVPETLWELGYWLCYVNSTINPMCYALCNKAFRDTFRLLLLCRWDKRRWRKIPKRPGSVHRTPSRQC

Take `COC(=O)N(C(=O)N1CO[C@@]2(C(=O)OC)Cc3cc(Cl)ccc3C2=N1)c1ccc(OC(F)(F)F)cc1`: the molecule was called inactive in [1] and in test [2].

On to `O=C1C2CC=CCC2C(=O)N1SC(Cl)(Cl)Cl` (stereo not drawn), for which the AC50 (usually the concentration at which the activity in the assay is half-maximal) was 13.4 µM (active) in [1]; 25 µM (active) in [3]; 9.65 µM (active) in [4]; 9.25 µM (active) in test [5]; 4.9 µM (active) in test [6].

Consider `CCNC(=O)NC(=O)C(C#N)=NOC`, for which the result in test [7] was inactive.

Turning to `Cc1c(COC(=O)[C@@H]2[C@H](/C=C(\Cl)C(F)(F)F)C2(C)C)cccc1-c1ccccc1`, the molecule was classed as inactive in [6].

In the case of `CCOc1nc(F)cc2nc(S(=O)(=O)Nc3c(Cl)cccc3Cl)nn12`, the molecule was called inactive in test [6].

As for `CCCCOCN(C(=O)CCl)c1c(CC)cccc1CC`, in test [2], the result was inactive.

With `CCOP(=O)(OCC)Oc1nc(Cl)c(Cl)cc1Cl`, the molecule was classed as inactive in test [8], in test [4] and in test [9].

Regarding `COCC(C)N(C(=O)CCl)c1c(C)csc1C` (stereo not drawn), the outcome in test [2] was inactive.

In the case of `COc1cc(OC)nc(NC(=O)NS(=O)(=O)c2ncccc2OCC(F)(F)F)n1`, the molecule was called inactive in test [2].

Take `O=C(Nc1ccccc1-c1ccc(Cl)cc1)c1cccnc1Cl`: in test [10], the molecule was classed as inactive.

Consider `CC1(C)C(C(=O)OC(C#N)c2cccc(Oc3ccccc3)c2)C1(C)C` (stereo not drawn), for which the outcome in [6] was inactive.

With `CCCCC(O)(Cn1cncn1)c1ccc(Cl)cc1Cl` (stereo not drawn), the result in [2], in [9] and in [5] was inactive.

On to `CC(C)(C)C(=O)C(Oc1ccc(Cl)cc1)n1cncn1` (stereo not drawn), for which the concentration at half-maximal activity (AC50) in [2] was 11.8 µM (active); in test [9] it was 4.96 µM (active). Moreover, the call in test [11] and in test [7] was inactive.

Regarding `COP(=O)(OC)O/C(C)=C/C(=O)N(C)C`, the result in test [10] was inactive.

Turning to `CCC(C)n1c(=O)[nH]c(C)c(Br)c1=O` (stereo not drawn), the outcome in test [8] and in test [11] was inactive.

Consider `Cc1ccc(N=CN(C)C=Nc2ccc(C)cc2C)c(C)c1`, for which the result in [4] and in [7] was inactive.

Consider `N#Cc1c(Cl)cccc1Cl`, for which the call in test [7] was inactive.

Turning to `N#CN=C1SCCN1Cc1ccc(Cl)nc1`, the outcome in [12] was inactive.

On to `CCOc1cc(C(C)(C)C)ccc1C1COC(c2c(F)cccc2F)=N1` (stereo not drawn), for which the molecule was called inactive in test [4].

Regarding `O=c1n(Cl)c(=O)n(Cl)c(=O)n1Cl`, in test [13], the result was inactive.

As to `CCNP(=S)(OC)O/C(C)=C/C(=O)OC(C)C` (stereo not drawn), the result in test [9] and in test [12] was inactive.

Turning to `CCSC(=O)N1CCCCCC1`, the values for the concentration at half-maximal activity (AC50) in test [11], in [9] and in test [7] were 8.57 µM (active), 6.85 µM (active) and 4.96 µM (active), respectively.

As to `CCCCC(C#N)(Cn1cncn1)c1ccc(Cl)cc1` (stereo not drawn), the AC50 in test [13] was 5.56 µM (active); in [11], 8.08 µM (active); in test [9], 14.6 µM (active); in test [7], 7.69 µM (active).

The values are drawn from PubChem BioAssay (EPA / NIEHS).
